Where “and” joins values, the source holds several entries; their conditions need not be identical. Equal values may be shown once. Among all 370,000 compounds or so, about 2,600 (0.7%) were called active. Only a selection was taken, and actives are over-represented in it overall. Unmarked numbers belong to inactive results.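 How the source made its calls: active means inhibition above a cutoff: mean of compounds within the control limits plus 3 SD of those (cut at about 17% in these data); inactive means the rest.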

A word on the inhibition: it is the drop in the measured response relative to a control, in per cent.

In the assay the target is Sialate O-acetylesterase (Homo sapiens) (UniProt Q9HAT2). The assay can be described thus: blockers of sialate O-acetylesterase activity-probe labeling – biochemical, fluorescence polarization, FP-Rh probe, 1536-well HTS, primary screen (AID 1053197).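 Further: 0% = plate median of compound wells and 100% = probe without SIAE protein.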 The note with it: SIAE FP-Rh probe binding, at 9.66 µM, hits give high values. For orientation: Polarisation of emitted light reports the rotation of a fluorescent probe.
Sialate O-acetylesterase (Homo sapiens), sequence (Q9HAT2 whole entry, looked up): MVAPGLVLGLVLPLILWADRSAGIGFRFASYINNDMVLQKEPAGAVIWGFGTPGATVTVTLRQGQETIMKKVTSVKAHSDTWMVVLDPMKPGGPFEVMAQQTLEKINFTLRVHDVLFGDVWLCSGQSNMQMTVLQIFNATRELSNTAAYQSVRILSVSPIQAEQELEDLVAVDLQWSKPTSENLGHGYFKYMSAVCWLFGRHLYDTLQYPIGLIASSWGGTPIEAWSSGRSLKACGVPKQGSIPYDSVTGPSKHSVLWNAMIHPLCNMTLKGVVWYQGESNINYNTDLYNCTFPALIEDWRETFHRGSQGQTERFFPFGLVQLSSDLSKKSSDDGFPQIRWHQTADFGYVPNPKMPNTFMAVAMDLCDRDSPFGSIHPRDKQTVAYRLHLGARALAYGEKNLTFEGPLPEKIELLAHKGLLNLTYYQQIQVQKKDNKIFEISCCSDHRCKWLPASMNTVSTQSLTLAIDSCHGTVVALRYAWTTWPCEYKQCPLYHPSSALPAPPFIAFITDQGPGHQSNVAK
For `Cc1cc(C(=O)OCC(=O)Nc2c(F)cccc2F)c(C)n1C1CC1`, the inhibition is -0.24%.

`O=S(=O)(c1ccccc1)N1CCC2CCNC2C1` (stereo not given): the inhibition is -2.28%.

In the case of `Nc1ccc(C(=O)N/N=C2/CN3CCC2CC3)cc1`, the inhibition was 21.4% (active).

On to `CCN(CC)C(=O)c1ccc(NC(=O)c2sccc2-c2ccccc2)cc1`, for which the inhibition is -4.91%.

For the compound `O=c1[nH]c(=S)n(C2CC2)c(O)c1/C=N/N1CCOCC1`, the inhibition was -9.2%.

Turning to `COC(=O)COc1cc(C)cc2oc(=O)c3c(c12)CCCC3`, the inhibition was -2.75%.

As to `Cc1ccnc(-n2c(C)cc(/C=C3\C(=O)NC(=S)N(C)C3=O)c2C)c1`, the inhibition was 0.93%.

Regarding `Cc1cccc(-n2c(O)c(/C=N/N3CCOCC3)c(=O)[nH]c2=S)c1`, the inhibition was 1.16%.

Turning to `COC(=O)C1=C(c2ccc(F)cc2OCc2ccccc2)C[C@@H]2CC[C@H]1N2C(=O)NCc1ccc2[nH]ccc2c1`, the inhibition is -4.35%.

`Cc1cc(C=C2C(=O)NC(=O)NC2=O)c(C)n1-c1ccncc1`: the inhibition is 17.8% (active).

`CCOC(=O)C1(CCc2ccccc2)CCN(Cc2ccco2)CC1`: the inhibition is 2.93%.

Take `CC(C)c1ccc(-n2c(O)c(/C=N/N3CCOCC3)c(=O)[nH]c2=S)cc1`: the inhibition is 24.9% (active).

Turning to `CO[C@H]([C@H](C)/C=C/N(C)C=O)[C@@H](C)C(=O)CC[C@H](C)[C@H](O)[C@H](C)[C@H]1OC(=O)/C=C/C(C)=C/[C@H](O)[C@H](OC)C[C@@H]2C=CC[C@@H](C[C@H](OC)[C@@]3(CO3)[C@@H](OC)C[C@@H](OC)[C@@H]1C)O2`, the inhibition is 9.94%.

With `CN(C)C(=O)Oc1cc(OC(=O)N(C)C)cc(C(O)CNC(C)(C)C)c1` (stereo not given), the inhibition was -1.59% and 2.18%.

In the case of `c1cc2c(c(NC3=NCCCS3)c1)CCCC2`, the inhibition is 2.24%.

The record behind these values is PubChem BioAssay AID1053197 (The Scripps Research Institute Molecular Screening Center, 2014).
